Data as given in the antibiotic and cytotoxicity screens of Wong et al. (2023).
In all, about 39,000 compounds went through this assay and about 3,300 (8.5%) were called active. The sample holds actives, similar compounds and a random draw of the others, so the mix is not that of the screen.

What follows are compounds tested on HepG2 (assay: cytotoxicity call (relative viability < 0.9)). Details: 10 µM.

SMILES	cytotoxicity call
C[C@@H]1CN([C@H](C)CO)C(=O)c2cc(NC(=O)Nc3ccc(C(F)(F)F)cc3)ccc2O[C@@H](C)CCCCO[C@H]1CN(C)C(=O)c1ccccc1	inactive
O=C(N[C@@H]1C=C[C@H](CC(=O)N2CCOCC2)O[C@@H]1CO)c1ccc2c(c1)OCO2	inactive
O=C(C[C@H]1CC[C@H]2[C@@H](COC[C@@H](O)CN2S(=O)(=O)c2cccc(F)c2)O1)NCCCN1CCOCC1	inactive
NC1=CC(=O)c2ccccc2C1=O	inactive
C/C(=C\C(=O)OCCCCCCCCC(=O)O)C[C@@H]1OC[C@H](C[C@@H]2O[C@H]2[C@@H](C)[C@H](C)O)[C@@H](O)[C@H]1O	inactive
COCCNC(=O)C[C@H]1C[C@@H]2c3cc(NS(C)(=O)=O)ccc3O[C@@H]2[C@H](CO)O1	inactive
COc1ccc(S(=O)(=O)Nc2ccc3c(c2)CC(=O)N([C@H](C)CO)C[C@@H](C)[C@H](CN(C)Cc2ccc(Oc4ccccc4)cc2)O3)cc1	active
C[C@@H]1CCCCO[C@@H](CN(C)C(=O)Nc2cccc3ccccc23)[C@H](C)CN([C@@H](C)CO)C(=O)c2cc(NC(=O)c3ccccc3)ccc2O1	active
C[C@@H]1CN([C@H](C)CO)C(=O)c2cccc(NC(=O)c3cnccn3)c2O[C@@H]1CN(C)C(=O)NC1CCCCC1	inactive
COc1ccc(NC(=O)N(C)C[C@@H]2Oc3ncc(C#CC(C)C)cc3C(=O)N([C@@H](C)CO)C[C@H]2C)cc1	inactive
COCCOC(=O)N1C(=O)[C@@]2(c3ccccc31)[C@H](C(=O)N1CCc3cc(OC)c(OC)cc3C1)[C@H]1C(=O)O[C@H](c3ccccc3)[C@H](c3ccccc3)N1[C@@H]2c1ccc(O)cc1	inactive
CN(CCN)C1CCCCC1	inactive
Cl.N=C(N)NC(=N)NCCc1ccccc1	inactive
CCN(CC)Cc1ccc(Nc2ccnc3cc(Cl)ccc23)cc1O.Cl.Cl	active
COCC(=O)N1C[C@H](C)[C@H](OC)CN(C)C(=O)c2ccc(NC(=O)Nc3ccccc3)cc2OC[C@@H]1C	inactive
C=C[C@H]1[C@H](O[C@H]2O[C@@H](CO)[C@@H](O)[C@@H](O)[C@@H]2O)OC=C(C(=O)OC)[C@H]1CCOC(=O)c1cc(O)c(O)c(O)c1	inactive
C[C@@H]1CCCCO[C@H](CN(C)CC2CCCCC2)[C@H](C)CN([C@@H](C)CO)C(=O)c2cc(NC(=O)Nc3ccc(F)cc3)ccc2O1	active
C[C@H](CO)N1C[C@H](C)[C@@H](CN(C)Cc2ccc3c(c2)OCO3)Oc2ccc(NC(=O)Nc3cccc4ccccc34)cc2CC1=O	inactive
CNC[C@@H]1Oc2ccc(NS(=O)(=O)c3cn(C)cn3)cc2CC(=O)N([C@H](C)CO)C[C@@H]1C	inactive
CCCCC(=O)OCC(=O)[C@]1(O)Cc2c(O)c3c(c(O)c2[C@@H](O[C@H]2C[C@H](NC(=O)C(F)(F)F)[C@H](O)[C@H](C)O2)C1)C(=O)c1c(OC)cccc1C3=O	active
COc1ccc(CN(C)C[C@H]2OCCCC[C@H](C)Oc3ccc(NC(=O)Nc4ccccc4)cc3C(=O)N([C@@H](C)CO)C[C@@H]2C)cc1	inactive
COCC(=O)Nc1ccc2c(c1)C(=O)N(C)C[C@@H](OC)[C@@H](C)CN(C(=O)c1ccccc1F)[C@@H](C)CO2	inactive
CNC[C@H]1OCCCC[C@@H](C)Oc2ccc(NS(=O)(=O)c3cn(C)cn3)cc2C(=O)N([C@@H](C)CO)C[C@H]1C	inactive

SMILES	cytotoxicity call
CCCN(C)C[C@@H]1OCCCC[C@@H](C)Oc2ccc(NC(=O)CCC(F)(F)F)cc2C(=O)N([C@H](C)CO)C[C@@H]1C	inactive
C[C@@H]1CN([C@@H](C)CO)C(=O)c2cccc(NC(=O)CCCCCC(=O)Nc3ccccc3N)c2O[C@@H]1CN(C)C(=O)Nc1ccc(C(F)(F)F)cc1	inactive
Cc1ccc(S(=O)(=O)N(C)C[C@@H]2OCCCC[C@@H](C)Oc3ccc(NC(=O)Cc4ccccc4)cc3C(=O)N([C@@H](C)CO)C[C@@H]2C)cc1	inactive
Nc1nc(N)c2c(n1)CCCC2	inactive
Cc1cc(-c2ccc(N=Nc3ccc4c(S(=O)(=O)[O-])cc(S(=O)(=O)[O-])c(N)c4c3O)c(C)c2)ccc1N=Nc1ccc2c(S(=O)(=O)[O-])cc(S(=O)(=O)[O-])c(N)c2c1O.[Na+].[Na+].[Na+].[Na+]	active
CNCc1nc(C)no1	inactive
COc1ccc(NC(=O)Nc2ccc3c(c2)CC(=O)N([C@@H](C)CO)C[C@@H](C)[C@H](CN(C)Cc2ccc(C(F)(F)F)cc2)O3)cc1	active
O=C(C[C@@H]1C[C@@H]2c3cc(NC(=O)c4ccc5c(c4)OCO5)ccc3O[C@@H]2[C@H](CO)O1)NCCN1CCCCC1	inactive
Cc1ccc(S(=O)(=O)Nc2ccc3c(c2)CC(=O)N([C@@H](C)CO)C[C@@H](C)[C@@H](CN(C)S(=O)(=O)c2cn(C)cn2)O3)cc1	inactive
C[C@H]1CN([C@@H](C)CO)C(=O)c2cccc(NC(=O)Nc3cccc4ccccc34)c2O[C@H]1CN(C)C(=O)Nc1ccc(C(F)(F)F)cc1	active
COc1ccccc1NC(=O)N(C)C[C@H]1Oc2ncc(C#CCN(C)C)cc2C(=O)N([C@H](C)CO)C[C@@H]1C	inactive
COc1ccc(CNC(=O)N(C)C[C@H]2OCc3ccccc3-c3c(n(C)c4ccccc34)C(=O)N([C@H](C)CO)C[C@@H]2C)cc1	inactive
CO[C@@H]1CN(C)C(=O)c2ccc(NS(=O)(=O)CC(F)(F)F)cc2OC[C@@H](C)N(Cc2nccs2)C[C@H]1C	inactive
COc1cccc(S(=O)(=O)N[C@H]2C=C[C@@H](CC(=O)NC3CCC3)O[C@H]2CO)c1	inactive
O=c1c(O)c(-c2ccc(O)c(O)c2)oc2cc(O)ccc12	active
C[C@H](CO)N1C[C@H](C)[C@H](CN(C)Cc2ccncc2)Oc2ccc(NS(=O)(=O)c3ccccc3)cc2C1=O	inactive
CCCC/C=C/[C@H]([C@@H](O)Cc1ccccc1)N(CC#Cc1ccccc1)Cc1ccccc1Br	inactive
C[C@@H]1CCCCO[C@@H](CN(C)C)[C@H](C)CN([C@@H](C)CO)C(=O)c2cc(NC(=O)Nc3ccc(C(F)(F)F)cc3)ccc2O1	inactive
COc1ccccc1S(=O)(=O)N(C)C[C@@H]1Oc2cc(C#CCC(C)C)ccc2S(=O)(=O)N([C@H](C)CO)C[C@@H]1C	active
O=C(C[C@@H]1C=C[C@@H](NC(=O)Nc2ccc3c(c2)OCO3)[C@@H](CO)O1)NCCCN1CCOCC1	inactive
CC(C)c1nc(N(C)S(C)(=O)=O)nc(-c2ccc(F)cc2)c1C=CC(O)CC(O)CC(=O)[O-].[Ca+2] (configuration not stated)	inactive
C[C@@H]1CN([C@@H](C)CO)C(=O)Cc2cc(NC(=O)CCN3CCOCC3)ccc2O[C@@H]1CN(C)S(=O)(=O)c1ccccc1	inactive
C[C@@H]1CN([C@H](C)CO)C(=O)c2cc(C#Cc3ccncc3)cnc2O[C@@H]1CN(C)C(=O)c1ccccc1F	inactive
